Compounds with a hit are over-represented: about 2.5% of the library has one in this group of screens.
Cruzain inh noDet = blocks cruzain activity in detergent-free assay; Potency, µM, inactives show max response, negative = inhibition, actives largely listed as inhibitors; hit rate 2.3% among 200,000; purified cruzain, Z-FR-AMC fluorescence, no detergent; P25779;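 note: plate controls were enzyme without inhibitor for no effect and buffer without enzyme for full effect; nearly all actives have a fitted effect of over 40% in size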
Target sequence (P25779 123-467 limits assumed): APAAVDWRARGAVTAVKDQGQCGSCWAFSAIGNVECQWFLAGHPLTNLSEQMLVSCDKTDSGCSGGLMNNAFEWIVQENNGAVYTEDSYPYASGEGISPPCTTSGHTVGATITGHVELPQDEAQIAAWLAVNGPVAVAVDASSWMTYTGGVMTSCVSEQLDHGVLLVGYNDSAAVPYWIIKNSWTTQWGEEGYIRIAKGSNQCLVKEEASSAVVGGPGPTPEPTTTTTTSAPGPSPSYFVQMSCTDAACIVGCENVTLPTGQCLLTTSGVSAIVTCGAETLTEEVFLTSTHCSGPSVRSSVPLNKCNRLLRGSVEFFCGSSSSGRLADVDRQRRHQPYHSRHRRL
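Purified cruzain at 1.5 nM, pre-incubated 15 min with compound at room temperature in 100 mM sodium acetate pH 5.5, 5 mM DTT, 0.00005% Triton X-100. Reaction started with 2 uM Z-FR-AMC; AMC fluorescence increase over 60 s gives rate.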
Cruzain Triton = blocks cruzain activity in presence of Triton detergent; P25779; purified cruzain, Z-FR-AMC fluorescence, 0.01% Triton; Potency, µM, inactives show max response, negative = inhibition, actives largely listed as inhibitors; hit rate 0.43% among 200,000;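 note: plate controls were neutral wells for no effect and buffer without enzyme for full effect; nearly all actives have a fitted effect of over 40% in size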
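Detergent-containing arm of a paired screen for aggregation-based inhibition: 0.01% Triton X-100 present. Cruzain at 1.5 nM cleaved 2 uM Z-FR-AMC at pH 5.5 with 5 mM DTT; AMC fluorescence gain over 60 s measured activity.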
The depositor's hits bear a star; ? = inconclusive. Calls come from the whole dose curve; as a rule, active = well fitted curve in the direction sought with a large enough effect; inconclusive = small, poorly fitted or top-dose-only effect, or another doubt; inactive = no such curve, though single readings can be large; an effect the other way counts as inactive or inconclusive. Potency is the fitted concentration of half-maximal effect.

SMILES	Cruzain inh noDet	Cruzain Triton
COc1cccc(-c2nc(SCc3cccc(Br)c3)n3[nH]c(=O)cc3n2)c1	4%	0%
C=CCCC(=O)Nc1nc(C)c(-c2csc(Nc3ccccc3OC)n2)s1	?	-9%
Nc1c(C(=O)Nc2ccccc2Br)sc2nc(-c3cccs3)ccc12	20µM*	-8%
COc1ccc(N=C2C(=Nc3ccc(OC)cc3)N(c3ccc(N(C)C)cc3)C(=S)N2c2ccc(OC)cc2)cc1	7.9µM*	-5%
Oc1c(C(c2cccc(Cl)c2)N2CCOCC2)sc2nc(-c3ccco3)nn12 (stereo unspecified)	25%	-5%
COc1ccc(C(=O)NNc2ncnc3c2cnn3-c2ccccc2)cc1	-8%	0%
COc1ccc(NC(=O)N2CCCC3(CCN(C(=O)c4cccc(F)c4)CC3)C2)cc1	9%	1%
O=[N+]([O-])c1ccc2c(c1)C(N1CCOCC1)/C(=C/COc1ccc3ccccc3c1Br)O2 (stereo unspecified)	25µM*	-4%
Cc1ccc2occ(CC(=O)Nc3c(C(=O)Nc4ccc(Cl)cc4)oc4ccccc34)c2c1	10µM*	-2%
Brc1ccccc1-c1nnc(CSc2nncn2-c2ccccc2)o1	-8%	2%
Cc1cccc(CN2C(=O)c3ccccc3Sc3ccc(C(=O)NC4CCCCC4)cc32)c1	13µM*	1%
Cc1ccc2nc(-c3ccc(NC(=O)COC(=O)c4ccco4)cc3)sc2c1	?	-2%
CC(C)c1ccc(-c2nnc3n(CCc4ccccc4)c(=O)c4ccccc4n23)cc1	-8%	-5%
CC(C)n1c(=N)c(C(=O)NCc2ccccc2)cc2c(=O)n3ccccc3nc21	16%	-5%
Cc1ccc2oc(-c3cc(NC(=O)/C=C/c4ccco4)ccc3Cl)nc2c1	?	-9%
COC(=O)c1nn(-c2ccccc2)c2nnc(Cc3ccc(C)cc3)c(=O)n12	-14%	0%
COCCn1c(SCc2nc3scc(-c4ccc(Cl)cc4)c3c(=O)[nH]2)nnc1-c1cccc(C)c1	25µM*	-6%
NC(=S)SCCC(=O)O	6%	0%
COc1ccc(CNC(=O)c2c(Nc3ccc(OC)cc3OC)sc(C(=O)c3ccc(Cl)cc3)c2N)cc1	13µM*	0%
Cc1ccc(Cl)cc1NC(=O)Cn1c(=O)n(Cc2ccc(C(=O)NCc3ccc4c(c3)OCO4)cc2)c(=O)c2ccccc21	-22%	-2%
COc1ccc(S(=O)(=O)N(n2c(C)nnc2-n2nc(C)cc2C)S(=O)(=O)c2ccc(OC)cc2)cc1	-1%	-1%
O=C(Nc1ccc(-n2nncc2-c2ccccc2)cc1)c1cccc(F)c1	9%	11%
Cc1ccc(-c2cc(NC(=O)COc3ccc(Cl)cc3C)on2)cc1	10µM*	-1%
Cc1ccccc1CNC(=O)C(C)N(c1ccccc1)S(C)(=O)=O (stereo unspecified)	-10%	-2%
C/C(CC/C(C)=N/O)=N/O	-2%	6%
SMILES	Cruzain inh noDet	Cruzain Triton
CCOC(=O)C1=C(N)n2c(s/c(=C\c3cccnc3)c2=O)=C(C(=O)OCC)C1c1cccnc1 (stereo unspecified)	?	-2%
COC(=O)[C@@]1(Cc2ccc(OC)cc2)[C@H]2c3cc(C(=O)N4CCCC4)n(Cc4ccc(C)o4)c3C[C@H]2CN1C(=O)c1ccccc1	?	-2%
COCCn1c(=O)c(-c2ccc(OC)cc2)nc2cnc(N3CCOCC3)nc21	12%	4%
O=C(Cc1c[nH]c2ccccc12)Nc1nc2ccccc2[nH]1	25µM*	-26%
COC(=O)c1ccccc1NC(=O)CSc1nc2ccccc2nc1Cc1ccccc1OC	12%	0%
CC1=Nc2cc(C(=O)NC3CCCC3)ccc2Sc2ccc(Cl)cc21	?	-3%
CCCCNC(=O)CCn1c(=O)c2ccccc2n(Cc2ccccc2C#N)c1=O	-1%	-3%
CCOc1ccc(C2C(C#N)=C(N)Oc3c2c(=O)oc2ccccc32)cc1 (stereo unspecified)	-16%	-5%
COCCn1c(=O)cnc2cnc(Nc3cccc(OC)c3)nc21	-8%	0%
C[C@@H]1CCCC(CC(=O)O)(CC(=O)O)C1	13%	2%
CC(C)CC(=O)NC(=S)Nc1nc(-c2ccc(Cl)cc2)cs1	?	-6%
COc1ccc(NC(=O)c2cc3c(s2)-c2c(C)cccc2OC3)cc1Cl	11%	-1%
CCn1c(C)c(/C=N/Nc2nc3ccccc3s2)c2ccccc21	13µM*	-1%
O=C1c2ccccc2C(=O)N1c1ccc(Cl)cc1	-1%	?
CC(=O)Oc1oc(-c2ccccc2)nc1C=Nc1ccccc1	25µM*	25µM*
Cc1ccc2[nH]c(=O)c(CN(Cc3ccc4c(c3)OCO4)Cc3nnnn3Cc3ccco3)cc2c1	-8%	-3%
CCCSc1nc2c(cnn2-c2ccc(Cl)cc2)c(=O)[nH]1	10µM*	0%
CCc1cccc(NC(=O)C(Cc2ccccc2)NS(=O)(=O)c2cccs2)c1 (stereo unspecified)	3%	-10%
COc1ccc(C2/C=C\CN(CC(C)C)CC(=O)N2Cc2cccc(F)c2)cc1 (stereo unspecified)	-3%	2%
CCOc1ccc2nc(NC3=NCN(Cc4ccco4)CN3)nc(C)c2c1	-4%	-3%
CC1(C)C2([N+](=O)[O-])CN3CC1([N+](=O)[O-])CN(C2)C31CCCC1	-4%	6%
O=C(N/N=C/c1cccs1)c1n[nH]c2c1CCC2	1%	-4%
COc1ccc(OC)c(C(=O)COC(=O)CNC(=O)c2ccccc2)c1	13µM*	14µM*
Cc1cc(C)c(C(=O)Nc2ccccc2)c(SCC(=O)Nc2ccc(Br)cc2C)n1	5%	0%
CCOC(=O)C(C)(C)[C@H](O)C(C)C	-9%	4%
SMILES	Cruzain inh noDet	Cruzain Triton
Cc1ccc(C(=O)Oc2oc(-c3ccccc3)nc2C=Nc2ccc(N(C)C)cc2)cc1	25µM*	28µM*
CCOCC(=O)Nc1nc2ccc(C)cc2s1	4%	-4%
Cc1cccc(-c2nc(CN3CCCC(C(=O)N4CCN(c5cc(Cl)ccc5C)CC4)C3)c(C)o2)c1 (stereo unspecified)	14%	-1%
COc1ccc(-c2cnnc(N/N=C/c3ccc(OC)c(OC)c3)n2)cc1	5%	-9%
Cc1ccccc1OCc1nc(-c2ccc(NC(=O)c3ccc4c(c3)OCO4)cc2)no1	13µM*	3%
O=C(N/N=C/c1ccncc1)c1cccc(NC(=O)c2ccccc2Cl)c1	-1%	-1%
CCOP(=O)(OCC)C(Nc1ccccc1)c1ccc2c(c1)OCO2 (stereo unspecified)	13µM*	0%
O=C(Nc1ncc(Cc2cccc(Cl)c2Cl)s1)c1ccc([N+](=O)[O-])cc1	-22%	4%
CCOc1ccccc1N1Cc2ccccc2C1	?	5%
O=C(CSc1nc2ccccc2[nH]1)c1ccc2c(c1)OCO2	2.5µM*	-1%
Cc1ccccc1CSc1nnc(NC(=O)C2COc3ccccc3O2)s1 (stereo unspecified)	?	-4%
Cc1ccc(-c2nc3ccccc3o2)cc1NC(=S)NC(=O)c1cc2ccccc2o1	6.3µM*	-1%
N#Cc1c(NC(=O)Cn2nc(C(F)(F)F)c3c2CCCC3)sc2c1CCC2	7.9µM*	8%
Cc1ccc(Cn2ccc(NC(=O)c3cc(-c4ccc(Br)cc4)on3)n2)cc1	4µM*	3%
COc1ccccc1CNC(=O)c1ccc2[nH]c(C)c(C)c2c1	-13%	-5%
Cc1ccc(C2CC(c3cccs3)=NN2C(=O)c2ccc(Br)o2)cc1 (stereo unspecified)	7.9µM*	-9%
Cc1ccc(NC(=O)Nc2nnc(Cc3ccc([N+](=O)[O-])cc3)s2)cc1	-19%	0%
COc1ccc(S(=O)(=O)N2CCC(Oc3ccc(-n4cnnn4)cc3)CC2)cc1OC	?	-3%
O=C(CCN1C(=O)c2ccccc2C1=O)Nc1ccc(-c2nc3ccccc3s2)cc1	25µM*	-2%

Assay outcomes: PubChem, National Center for Advancing Translational Sciences (NCATS)
